# Measurements taken from PubChem BioAssay (EPA / NIEHS).
# Results filed as inconclusive are left out. Calls of active or inactive are those of the source. How the source made its calls, unless noted: active means hit-call score of the fitted dose curve at least 0.9, where 1 is the maximum; inconclusive means response in the unintended direction; inactive means score below 0.9.
# Read-out: TIMP1, TIMP1 (gene 7076)
# Test: LTEA_HepaRG_TIMP1: Life Technologies and Expression Analysis (LTEA) Assay for TIMP1 using HepaRG (AID 2283534; active means hit-call score of the fitted dose curve at least 0.9, where 1 is the maximum; inactive means score below 0.9;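 further: TaqMan qRT-PCR signal normalized to ACTB GAPDH and POLR2A housekeeping genes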)
# Conditions: mRNA level, 48 h; actives raise or lower the signal
# Summary of the method: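 TIMP1 induction or repression in HepaRG cells after 48 h chemical exposure (eight concentrations, highest 100 uM), assessed by normalized qRT-PCR with bidirectional fitting to DMSO controls.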
row,Structure (SMILES),outcome
1,Cc1ccc([N+](=O)[O-])cc1N,inactive
2,C1CNCCN1,inactive
3,Nc1ccc(C(=O)O)cc1,inactive

# Read-out: Tumor necrosis factor receptor 1 (TNFRSF1A), TNFRSF1A (gene 7132)
# Test: LTEA_HepaRG_TNFRSF1A: Life Technologies and Expression Analysis (LTEA) Assay for Tumor necrosis factor receptor 1 (TNFRSF1A) using HepaRG (AID 2283535; active means hit-call score of the fitted dose curve at least 0.9, where 1 is the maximum; inactive means score below 0.9)
# Conditions: mRNA level, 48 h; actives raise or lower the signal
# Summary of the method: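 Assay uses 48 h chemical treatment of differentiated HepaRG monolayers, tested in duplicate at eight concentrations from 100 uM downward in 0.5% DMSO. mRNA is normalized to ACTB, GAPDH and POLR2A, with induction or suppression fitted relative to vehicle.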
row,Structure (SMILES),outcome
1,Cc1ccc([N+](=O)[O-])cc1N,inactive
2,C1CNCCN1,inactive
3,Nc1ccc(C(=O)O)cc1,inactive

# Read-out: Thyroid Hormone Responsive (THRSP), THRSP (gene 7069)
# Test: LTEA_HepaRG_THRSP: Life Technologies and Expression Analysis (LTEA) Assay for Thyroid Hormone Responsive (THRSP) using HepaRG (AID 2283536; active means hit-call score of the fitted dose curve at least 0.9, where 1 is the maximum; inactive means score below 0.9)
# Conditions: mRNA level, 48 h; actives raise or lower the signal
# Summary of the method: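 Cell model: human HepaRG, approx. 100,000 cells/well, 0.5% DMSO vehicle. Exposure lasts 48 h; phenobarbital 1 mM serves as induction positive control. Gene expression is measured by qRT-PCR against three endogenous control genes.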
Structure (SMILES),AC50,outcome
Cc1ccc([N+](=O)[O-])cc1N,13.3 µM (active),
C1CNCCN1,,inactive
Nc1ccc(C(=O)O)cc1,,inactive

# Read-out: Cellular tumor antigen p53 (Homo sapiens) (UniProt P04637)
# Test: LTEA_HepaRG_TP53: Life Technologies and Expression Analysis (LTEA) Assay for Tumor Protein P53 (TP53) using HepaRG (AID 2283537; active means hit-call score of the fitted dose curve at least 0.9, where 1 is the maximum; inactive means score below 0.9)
# Conditions: mRNA level, 48 h; actives raise or lower the signal
# Summary of the method: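 HepaRG, 48 h exposure, top 100 uM, half-log 8-point, 0.5% DMSO vehicle, duplicates. Read: TP53 mRNA by TaqMan qRT-PCR, normalised to ACTB/GAPDH/POLR2A; bidirectional fit vs DMSO.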
row,Structure (SMILES),outcome
1,Cc1ccc([N+](=O)[O-])cc1N,inactive
2,C1CNCCN1,inactive
3,Nc1ccc(C(=O)O)cc1,inactive

# Read-out: UDP glucuronosyltransferase (UGT1A1), UGT1A1 (gene 54658)
# Test: LTEA_HepaRG_UGT1A1: Life Technologies and Expression Analysis (LTEA) Assay for UDP glucuronosyltransferase (UGT1A1) using HepaRG (AID 2283538; active means hit-call score of the fitted dose curve at least 0.9, where 1 is the maximum; inactive means score below 0.9)
# Conditions: mRNA level, 48 h; actives raise or lower the signal
# Summary of the method: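 Cells are plated, cultured 48 h, switched to serum-free induction medium, then dosed 48 h at eight concentrations (max 100 uM, 0.5% DMSO). RNA is isolated and UGT1A1 expression measured by qRT-PCR; changes versus DMSO are fitted in both directions.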
Structure (SMILES),AC50,outcome
Cc1ccc([N+](=O)[O-])cc1N,50 µM (active),
C1CNCCN1,,inactive
Nc1ccc(C(=O)O)cc1,,inactive

# Read-out: UDP glucuronosyltransferase (UGT1A6), UGT1A6 (gene 54578)
# Test: LTEA_HepaRG_UGT1A6: Life Technologies and Expression Analysis (LTEA) Assay for UDP glucuronosyltransferase (UGT1A6) using HepaRG (AID 2283539; active means hit-call score of the fitted dose curve at least 0.9, where 1 is the maximum; inactive means score below 0.9)
# Conditions: mRNA level, 48 h; actives raise or lower the signal
# Summary of the method: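 Measures mRNA change in HepaRG hepatic cells exposed 48 h to chemicals (eight-point, maximum 100 uM, 0.5% DMSO vehicle) in serum-free induction medium. Expression normalized to endogenous controls; DMSO served as negative control and baseline.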
row,Structure (SMILES),outcome
1,Cc1ccc([N+](=O)[O-])cc1N,inactive
2,C1CNCCN1,inactive
3,Nc1ccc(C(=O)O)cc1,inactive

# Read-out: X-box binding protein 1 (XBP1), XBP1 (gene 7494)
# Test: LTEA_HepaRG_XBP1: Life Technologies and Expression Analysis (LTEA) Assay for X-box binding protein 1 (XBP1) using HepaRG (AID 2283540; active means hit-call score of the fitted dose curve at least 0.9, where 1 is the maximum; inactive means score below 0.9)
# Conditions: mRNA level, 48 h; actives raise or lower the signal
# Summary of the method: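 Eight concentrations (half-log, highest 100 uM, 0.5% DMSO) tested in duplicate on HepaRG cells over 48 h in serum-free induction medium; qRT-PCR of XBP1 normalised to ACTB, GAPDH, POLR2A.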
row,Structure (SMILES),outcome
1,Cc1ccc([N+](=O)[O-])cc1N,inactive
2,C1CNCCN1,inactive
3,Nc1ccc(C(=O)O)cc1,inactive

# Read-out: not listed separately
# Test: LTEA_HepaRG_LDH_cytotoxicity: Cytotoxicity Assessment in the Life Technologies and Expression Analysis (LTEA) Assay (AID 2283563)
# Conditions: not given
# Summary of the method: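 Spent-medium LDH after 48 h chemical exposure of HepaRG cells in serum-free induction medium; eight concentrations, half-log dilutions from 100 uM, duplicate wells, fitted upward relative to 0.5% DMSO.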
row,Structure (SMILES),outcome
1,Cc1ccc([N+](=O)[O-])cc1N,inactive
2,C1CNCCN1,inactive
3,Nc1ccc(C(=O)O)cc1,inactive

# Tested on: not listed separately
# Test: ATG_XTT_Cytotoxicity: Cytotoxicity Assessment in the Attagene TRANS-FACTORIAL HepG2 Assay (AID 2283584)
# Conditions: not given
# Summary of the method: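 24 h chemical exposure of reporter-transfected HepG2; XTT signal loss vs DMSO indicates cytotoxicity.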
row,Structure (SMILES),outcome
1,Cc1c[nH]c(=O)[nH]c1=O,inactive
2,CC(C=O)c1ccccc1 (stereo not given),inactive
3,COC(=O)c1ccc(C(=O)OC)c(C(=O)OC)c1,inactive
4,CCCCCCCCCCCC(=O)N(C)CC(=O)O,inactive
5,CCC(=O)C1CC(C(C)C)CC=C1C (stereo not given),inactive
6,c1ccc(-c2nc3ccccc3[nH]2)cc1,inactive
7,Cc1ccc([N+](=O)[O-])cc1N,inactive
8,C1CCSC1,inactive
9,CCCCCCCCC(CO)CCCCCC (stereo not given),inactive
10,Cc1c(O)cccc1O,inactive
11,CC(C)CCOCc1ccccc1,inactive
12,CC(C)CO,inactive
13,CCC(C)C(=O)OC (stereo not given),inactive
14,Nc1cccc(N)n1,inactive
15,N#Cc1ccc(C(c2ccc(C#N)cc2)n2cncn2)cc1,inactive
16,CC1(C)C(=O)N(CO)C(=O)N1CO,inactive
17,Cc1ccc(C)c(OCCCC(C)(C)C(=O)O)c1,inactive
18,O=C(Oc1ccccc1)c1ccccc1O,inactive
19,CCCCCCCCCCCCCc1ccccc1,inactive

row,Structure (SMILES),outcome
1,CCc1cccc(C)c1N(C(=O)CS(=O)(=O)O)C(C)COC (stereo not given),inactive
2,Cn1cccc1,inactive
3,C1CNCCN1,inactive
4,CCC(C)c1ccccc1 (stereo not given),inactive
5,CCCCC(CC)COS(=O)(=O)O (stereo not given),inactive
6,CCCCCC1=CCCC1=O,inactive
7,CC1CCC(=O)C1=O (stereo not given),inactive
8,CC1=CP(=O)(c2ccccc2)CC1 (stereo not given),inactive
9,Nc1nc(N)nc(-c2ccccc2)n1,inactive
10,CCN(CC)c1cccc(C)c1,inactive
11,CCOC(=O)CC(=O)c1ccccc1,inactive
12,CCNc1nc(NC(C)(C)C)nc(OC)n1,inactive
13,CCc1cccc(CC)c1,inactive
14,C=CC(=O)NC(C)(C)C,inactive
15,CCCC=C(C=O)CC,inactive
16,Nc1ccc(C(=O)O)cc1,inactive
17,CCCCCCCO,inactive
18,COC(=O)C=Cc1ccccc1,inactive
19,CC(C)=NNC(N)=S,inactive

# Target: Cellular tumor antigen p53 (Homo sapiens) (UniProt P04637)
# Sequence (P04637 whole entry, looked up): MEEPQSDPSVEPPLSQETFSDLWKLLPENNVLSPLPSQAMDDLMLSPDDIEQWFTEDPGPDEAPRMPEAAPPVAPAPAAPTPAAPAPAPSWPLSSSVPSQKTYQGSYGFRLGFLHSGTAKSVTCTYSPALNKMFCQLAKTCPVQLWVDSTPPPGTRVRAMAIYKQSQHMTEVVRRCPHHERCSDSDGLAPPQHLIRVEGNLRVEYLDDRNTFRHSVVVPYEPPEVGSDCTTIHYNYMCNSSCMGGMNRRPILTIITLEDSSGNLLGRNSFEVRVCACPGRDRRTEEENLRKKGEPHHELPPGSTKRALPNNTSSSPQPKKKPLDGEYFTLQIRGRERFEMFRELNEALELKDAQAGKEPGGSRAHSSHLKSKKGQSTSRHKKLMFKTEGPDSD
# Test: TOX21_p53_BLA_p2_ratio: Tox21 HCT-116 p53 Agonism Beta-lactamase Assay, Ratio, Phase 2 (AID 2283592)
# Conditions: not given
# Summary of the method: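 DMSO-normalized, positive-direction endpoint derived from the 460 nm/530 nm FRET ratio in HCT116 p53 beta-lactamase reporter cells exposed 16 h at 37C and loaded with CCF4-AM for 2 h.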
row,Structure (SMILES),outcome
1,Cc1ccc([N+](=O)[O-])cc1N,inactive
2,C1CNCCN1,inactive
3,Nc1ccc(C(=O)O)cc1,inactive

# Target: Cellular tumor antigen p53 (Homo sapiens) (UniProt P04637)
# Test: TOX21_p53_BLA_p3_ratio: Tox21 HCT-116 p53 Agonism Beta-lactamase Assay, Ratio, Phase 3 (AID 2283596)
# Conditions: not given
# Summary of the method: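 Cells were seeded at 4000/well, rested 5 h at 37C, then dosed with DMSO compound solutions (217-fold dilution) for 16 h. CCF4-AM substrate was loaded for 2 h at room temperature, and the 460/530 nm emission ratio was fitted for gain of signal versus DMSO.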
row,Structure (SMILES),outcome
1,Cc1ccc([N+](=O)[O-])cc1N,inactive
2,C1CNCCN1,inactive
3,Nc1ccc(C(=O)O)cc1,inactive

# Target: Cellular tumor antigen p53 (Homo sapiens) (UniProt P04637)
# Test: TOX21_p53_BLA_p5_ratio: Tox21 HCT-116 p53 Agonism Beta-lactamase Assay, Ratio, Phase 5 (AID 2283599)
# Conditions: not given
# Summary of the method: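 HCT-116 cells carrying a p53-inducible beta-lactamase reporter were seeded at 4000 cells/well and dosed after 5 h with compound in DMSO (217-fold dilution). After 16 h at 37C, CCF4-AM substrate was added for 2 h, and the 460/530 nm emission ratio was scored as gain-of-signal versus DMSO.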
row,Structure (SMILES),outcome
1,Cc1ccc([N+](=O)[O-])cc1N,inactive
2,C1CNCCN1,inactive
3,Nc1ccc(C(=O)O)cc1,inactive

# Target: Cellular tumor antigen p53 (Homo sapiens) (UniProt P04637)
# Test: TOX21_p53_BLA_p4_ratio: Tox21 HCT-116 p53 Agonism Beta-lactamase Assay, Ratio, Phase 4 (AID 2283601)
# Conditions: not given
# Summary of the method: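 HCT116 cells carrying an inducible beta-lactamase reporter were plated at 4000 cells/well, rested 5 h, then exposed to compounds in DMSO (217-fold dilution) for 16 h at 37C. CCF4-AM substrate was loaded 2 h at room temperature; 460/530 nm emission ratio scored gain-of-signal versus DMSO.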
row,Structure (SMILES),outcome
1,Cc1ccc([N+](=O)[O-])cc1N,inactive
2,C1CNCCN1,inactive
3,Nc1ccc(C(=O)O)cc1,inactive

# Tested on: not listed separately
# Test: Tanguay_ZF_120hpf_MORT_legacy: (Legacy) Oregon State University Tanguay Lab 120 Hour Post-fertilization zebrafish Assay for Mortality (AID 2283633)
# Conditions: not given
# Summary of the method: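 Single dechorionated Tropical 5D embryos were held with test chemical (0.64% DMSO final) from 6 to 120 hpf at 28C under foil. Deaths at 24 or 120 hpf were recorded as binary calls, analysed for increase over DMSO controls.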
row,Structure (SMILES),outcome
1,Cc1ccc([N+](=O)[O-])cc1N,inactive
2,C1CNCCN1,inactive
3,Nc1ccc(C(=O)O)cc1,inactive

# Tested on: not listed separately
# Test: Tanguay_ZF_120hpf_AXIS_legacy: (Legacy) Oregon State University Tanguay Lab 120 Hour Post-fertilization zebrafish Assay for Body Axis Malformation (AID 2283635)
# Conditions: not given
# Summary of the method: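 Each dechorionated embryo was exposed alone from 6 hpf, with DMSO at 0.64% (vol/vol) and trimethyltin chloride 5 uM as positive control. Axis malformation was recorded at 120 hpf unless the embryo had died.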
row,Structure (SMILES),outcome
1,Cc1ccc([N+](=O)[O-])cc1N,inactive
2,C1CNCCN1,inactive
3,Nc1ccc(C(=O)O)cc1,inactive
